# In PubChem BioAssay AID624465 (National Center for Advancing Translational Sciences (NCATS), 2012):
# Hit rate of the full screen: of about 360,000 compounds, about 300 (0.083%) were called active. The sample holds actives, similar compounds and a random draw of the others, so the mix is not that of the screen. A number with no mark means an inactive call. No stated cut-off is given here; in the data, active means activation above about 40%; inconclusive means between about 15% and that limit; inactive means weaker than that.
# Biological target: D(2) dopamine receptor (Homo sapiens) (UniProt P14416)
# Experiment: Beta-Arrestin HTS for Positive Allosteric Modulators of the Human D2 Dopamine Receptor: Agonists
# Conditions: DiscoveRx PathHunter D2 beta-arrestin, luminescence, 90 min; hits give high values; 100% = 57 uM dopamine signal
# Text: There is great interest in identifying small molecule ligands for G-protein coupled receptors (GPCRs) as nearly 50% of all FDA-approved drugs target these important receptor proteins. […] Amongst the dopamine receptors (DARs), the D2 is arguably one of the most validated drug targets in neurology and psychiatry. For instance, all receptor-based antiparkinsonian drugs primarily work via stimulating the D2 DAR, whereas all FDA-approved antipsychotic agents are antagonists of this receptor. The D2 DAR is also therapeutically targeted in other disorders such as restless legs syndrome, tardive dyskinesia, Tourette's syndrome, and hyperprolactinemia.
# To this end, a miniaturized qHTS screen was developed to be screened against the Molecular Libraries Small Molecule Repository (MLSMR). This assay seeks to identify agonists against the D2 DAR.
# NIH Molecular Libraries Probe Production Network [MLPCN]
# NIH Chemical Genomics Center [NCGC]
# PI Name: David Sibley, National Institutes of Neurological Disorders and Stroke
# DiscoveRx D2 cells were thawed from frozen stock and seeded at 2,100 cells/ 3 uL/well media (DiscoveRx Plating Reagent 2) with MultiDrop Combi dispenser (Thermo Scientific, Logan, UT) onto white tissue culture treated 1536-well Aurora plates (Brooks Automation, Chelmsford, MA) and allowed to attach overnight at 37 deg C, 5% CO2. Next, 23 nL/well of compound solutions in DMSO were added with a pintool transfer (Kalypsis, San Diego, CA). As the positive control, 1 uL/well dopamine (EC100, 57 uM final concentration) diluted in buffer (HBSS + 10 mM HEPES + SMB + 0.1% Tween-20) was dispensed to 1 column of each plate. The rest of the plate was dispensed with buffer only, 1 uL/well as well. The cells were stimulated by compounds or dopamine control for 90 minutes at 37 deg C, 5% CO2, after which 1.5 ul/well of DiscoveRx detection reagent was added with BioRAPTR FRD dispenser. The detection reagent was prepared by mixing of Galacton Star Substrate, Emerald II solution and PathHunter buffer (supplied by the assay kit) together at 1:5:19 proportion accordingly just prior to dispensing. The plates were incubated at ambient temperature for 1 hour and then the luminescent signal was read on ViewLux plate reader (PerkinElmer, Waltham, MA).
# D(2) dopamine receptor (Homo sapiens), sequence (P14416 whole entry, looked up): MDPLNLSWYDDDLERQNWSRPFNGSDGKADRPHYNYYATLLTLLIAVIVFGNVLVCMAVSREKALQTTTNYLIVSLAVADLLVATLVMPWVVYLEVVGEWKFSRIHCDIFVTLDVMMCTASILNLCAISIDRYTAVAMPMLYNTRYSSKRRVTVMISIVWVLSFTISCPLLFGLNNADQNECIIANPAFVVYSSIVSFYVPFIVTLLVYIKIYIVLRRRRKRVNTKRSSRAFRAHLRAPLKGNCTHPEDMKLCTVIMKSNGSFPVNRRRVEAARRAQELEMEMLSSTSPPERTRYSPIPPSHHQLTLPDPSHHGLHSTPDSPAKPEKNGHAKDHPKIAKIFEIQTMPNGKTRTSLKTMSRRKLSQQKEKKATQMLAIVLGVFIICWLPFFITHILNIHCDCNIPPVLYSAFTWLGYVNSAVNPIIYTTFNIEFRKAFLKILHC
row,SMILES,activation
1,O=c1ccc2cc(S(=O)(=O)N3CCN(c4ccccc4)CC3)ccc2o1,-0.365%
2,CC1(C)C(=O)C2(CCCCC2)C(=O)OC1c1cccs1 (stereo not drawn),-2.99%
3,O=C(c1cccs1)N1CCN(Cc2ccc3c(c2)OCO3)CC1,46.9% (active)
4,CC(C)c1ccc(N(C(=O)c2ccco2)C(C(=O)NC2CCCC2)c2cccnc2)cc1 (stereo not drawn),1.27%
5,CC(C)c1ccc(S(=O)(=O)N2CCN(C(=O)CN3C(=O)NC(C)(c4ccccc4)C3=O)CC2)cc1 (stereo not drawn),1.77%
6,O=C(CN1CCOCC1)Nc1c2c(nc3c1CCC3)CCC2,-3.04%
7,O=c1ccc(-c2ccc(S(=O)(=O)Nc3ccccc3)o2)n[nH]1,-1.56%
8,CN(CCc1ccccn1)C1CCCN(S(=O)(=O)c2ccccc2Cl)C1 (stereo not drawn),4.32%
9,Cn1nc(C(=O)OCC(=O)N(Cc2ccccc2)C(C)(C)C)c2ccccc2c1=O,-5.43%
10,Cn1nc(C(F)(F)F)c(C(=O)Nc2cccc(C(F)(F)F)c2)c1SCc1ccc(Cl)cc1,2.52%
11,CCNC(=O)Nc1ccc(S(=O)(=O)Nc2cnc(C)nc2C)cc1,-5.47%
12,Cc1ccccc1Nc1scc(-c2ccc(Br)cc2)[n+]1-c1ccccc1C,-4.78%
13,CC(=O)NC(c1ccccc1)c1nc(-c2ccccc2C)cs1 (stereo not drawn),73.4% (active)
14,Oc1cc2c(cc1O)CN(C(=S)NCCc1ccc(Cl)cc1)CCC2,-1.87%
15,CCC(=O)OCc1c(C(F)(F)F)nn(C)c1Oc1cccc(C(F)(F)F)c1,-2.87%
16,CCc1ccc(OCC(=O)OC(C)C(=O)NC2CC2)cc1 (stereo not drawn),-2.44%
17,CN(C(=O)c1cccc(NC(=O)Cc2ccc(NC(=O)C3CCCN(C(=O)C4CCCC4)C3)cc2)c1)C1CCC1 (stereo not drawn),1.94%
18,CCC(C(=O)NC1CCCCC1)N(C(=O)c1snc(C(N)=O)c1N)c1ccc(OC)cc1OC (stereo not drawn),-1.51%
19,CCn1c(SCC(=O)Nc2cccc(F)c2)nnc1-c1cc2cc(Br)ccc2o1,0.906%
20,Cc1ccc(N=C2NC(=O)c3cccc([N+](=O)[O-])c32)cc1,1.24%
21,CCN1C(=O)C(=O)N(CC(=O)Nc2cc(C)ccc2C)C1=O,-2.03%
22,COc1ccc(N(CC(=O)NC2CCCC2)C(=O)CS(=O)CC(=O)Nc2ccc3c(c2)OCO3)cc1 (stereo not drawn),-1.02%

row,SMILES,activation
1,Cc1cc2c(cc1C)NC1(C[C@H]3CCC(=O)N4CC[C@@H](C1)[C@@H]34)C(=NC(C)(C)CC(C)(C)C)N2 (stereo partly drawn),1.8%
2,CN(C)c1ccc(CNC2C3CC4CC(C3)CC2C4)cc1 (stereo not drawn),-0.168%
3,COc1ccc(C(C)(O)c2nc(-c3ccc(C)c(C)c3)cs2)cc1 (stereo not drawn),0.66%
4,OC[C@@H]1CN(Cc2cccs2)C[C@H](n2cnc3c(Nc4ccccc4)ncnc32)O1,-3.6%
5,CC(OC(=O)CNS(=O)(=O)/C=C/c1ccccc1)C(=O)Nc1ccc(S(=O)(=O)N2CCCC2)cc1 (stereo not drawn),0.137%
6,O=C1CSC(=O)N1CCOCCN1C(=O)CSC1=O,-0.569%
7,CN(C)CCNC(=O)c1ccc(-c2cn3c(-c4ccc(Oc5ccccc5)cc4)cnc3cn2)cc1,3.24%
8,O=C1c2ccccc2C(=O)N1CCC(O)C[N+](=O)[O-] (stereo not drawn),-2.92%
9,O=C(CN1CCN(C(=O)c2ccco2)CC1)Nc1ccc(Cl)c(C(F)(F)F)c1,-0.549%
10,CCC(C)(C)n1nnnc1CN1CCN(c2nc3ccc(C)cc3cc2C#N)CC1,-5.17%
11,COc1ccc(C(=O)NNC(=O)c2cnccn2)cc1[N+](=O)[O-],4.81%
12,O=C(c1ccco1)N1CCN(C(=S)Nc2cc(F)cc(F)c2)CC1,0.341%
13,CCCCN(Cc1ccccc1)C(=O)C1CCN(Cc2sccc2C)CC1,-2.44%
14,COc1cccc(C(O)c2ncc(-c3ccc4ccccc4c3)[nH]2)c1 (stereo not drawn),-2.42%
15,Oc1ccc(CN2CCN(c3ncccn3)CC2)cc1,57.4% (active)
16,CC1CCc2c(sc3c2C2=NS(=O)(=O)CCN2C=N3)C1 (stereo not drawn),-1.75%
17,COC(=O)C1CC2=C(CC(C)(C)CC2=O)N(c2ccccc2)C1=O (stereo not drawn),-1.92%
18,O=C(CN(C(=O)CNC(=O)c1cccs1)c1cccc(F)c1)NC1CCCCC1,-1.63%
19,COc1ccc(-c2ccc3nnc(SCC(=O)Nc4ccc(NC(C)=O)cc4)n3n2)cc1,0.231%
20,Cc1ccc(S(=O)(=O)N(CC(=O)Nc2cccc([N+](=O)[O-])c2)Cc2ccc(Cl)cc2)cc1,-7.47%
21,CCCN(CCC)c1c([N+](=O)[O-])c(=O)oc2ccccc12,-4.9%
22,CCCN(CCc1ccccc1)C1CCc2c(O)cccc2C1 (stereo not drawn),56.1% (active)

row,SMILES,activation
1,CC(C)(C)C(=O)OCc1nc(-c2ccc(O)c(O)c2)cs1,78% (active)
2,CCC(=O)N1c2ccc(S(=O)(=O)NCc3ccco3)cc2CC1C (stereo not drawn),4.56%
3,COc1ccc(S(=O)(=O)N(C)C[C@@H]2Oc3ccc(NS(=O)(=O)c4cn(C)cn4)cc3C(=O)N([C@@H](C)CO)C[C@@H]2C)cc1,-2%
4,COc1cccc(CNc2nc(NCc3cccs3)nc3ccsc23)c1,-1.88%
5,Cc1ccccc1-c1nc(CS(=O)(=O)CC(=O)N2CCc3ccccc3C2)c(C)o1,-4.35%
6,C[C@H](OC(=O)n1ccnc1)[C@@H]1O[C@@]2(C)CCC[C@@H]1O2,-0.3%
7,Cc1c(NC(=O)C(C)OC(=O)c2cc3c4ccccc4n(C)c3s2)c(=O)n(-c2ccccc2)n1C (stereo not drawn),-5.25%
8,COc1ccc(NC(=O)C2=NNC(=O)CC2)cc1S(=O)(=O)N1CCCCC1,3.11%
9,COc1cc(C(=S)N2CCOCC2)cc(OC)c1OC(=O)c1cc([N+](=O)[O-])c(C)c([N+](=O)[O-])c1,4.7%
10,c1cnc(N2CCN(c3ccc4ccccc4n3)CC2)nc1,-9.01%
11,Cc1cc(C)cc(C(=O)N(CCc2ccccc2)C2=CC3CCC(C2)N3C)c1 (stereo not drawn),0.198%
12,Cc1cc(C)nc(N2C(=O)CC(Cc3ccccc3)C2=O)n1 (stereo not drawn),-1.43%
13,O=C1CCC(C(=O)Nc2ccc(OC(F)F)cc2)N1 (stereo not drawn),-0.767%
14,N#CC1(Nc2ccc3c4c(cccc24)CC3)CCCCC1,-1.77%
15,COc1ccc(CC(=O)NC(C)c2ccc(Cl)c(Cl)c2)cc1S(=O)(=O)N1CCOCC1 (stereo not drawn),-3.32%
16,O=c1ccn([C@@H]2O[C@H](CNS(=O)(=O)c3cc4ccccc4s3)[C@@H](O)[C@H]2O)c(=O)[nH]1,-2.86%
17,CC1CC(C)CN(C(=O)COC(=O)c2ccc3ncsc3c2)C1 (stereo not drawn),0.233%
18,O=C1CCCN1C(=O)COc1ccc([N+](=O)[O-])cc1,-5.83%
19,O=c1onc(-c2c(F)cccc2F)n1-c1ccccc1Cl,58.1% (active)
20,Cc1csc(NC(=O)CSc2nnc(-c3cccnc3)o2)n1,-2.74%
21,O=S(=O)(Cc1nnnn1-c1ccccc1)c1ccccc1,0.629%
22,CC(C)c1cccc(-c2csc(C(O)c3ccccc3)n2)c1 (stereo not drawn),5.04%

row,SMILES,activation
1,O=C(NC1CCCCC1)C1CC(=O)N(CCc2ccccc2)C1 (stereo not drawn),-0.239%
2,O=C(CC1SC(=Nc2ccccc2)N(Cc2ccccn2)C1=O)Nc1cccc(Cl)c1 (stereo not drawn),0.599%
3,CSCCC(NC(=O)COc1ccccc1)C(=O)N(C)CC(=O)Nc1ccc(C)cc1 (stereo not drawn),-3.34%
4,CCOc1ccc(CN2CCC(n3nccc3NC(=O)C3CC3)CC2)cc1CO,4.34%
5,Nc1ncnc2c1ncn2[C@@H]1O[C@H](C(=O)N2CCCN(Cc3ccccc3F)CC2)[C@@H](O)[C@H]1O,-3.13%
6,COc1cc(C(=S)N2CCOCC2)cc(OC)c1OC(=O)c1ccc([N+](=O)[O-])cc1[N+](=O)[O-],48% (active)
7,CCCOc1cc(C)c(S(=O)(=O)n2nnc3ccccc32)cc1C,2.16%
8,Cc1ccc(Cl)cc1NC(=O)C1CCN(S(C)(=O)=O)CC1,-3.51%
9,CCn1cc(CNC(=O)c2cc([N+](=O)[O-])c(C)c([N+](=O)[O-])c2)cn1,1.34%
10,COc1ccc([C@H]2C[C@@H](n3cc(COC(=O)c4ccccc4)nn3)[C@H](O)CN2C(=O)c2cccs2)cc1,-3.3%
11,CC(=O)c1c(N2CCN(c3ccc(F)cc3)CC2)nc(=S)n(-c2ccccc2)c1C,-6.73%
12,O=C(CSc1nnc2n1CCCN2)c1ccccc1,1.27%
13,CCOc1ccc(NC(=O)CN(C)C(=O)c2c(C)noc2C)cc1OCC,-1.71%
14,COc1ccc(S(=O)(=O)N(C)C[C@H]2OCc3cnnn3CCCC(=O)N([C@H](C)CO)C[C@H]2C)cc1,4.14%
15,COc1ccc([N+](=O)[O-])cc1NC(=O)c1ccc(N(Cc2ccccc2C)S(C)(=O)=O)cc1,1.42%
16,CC(C)c1cccc(C(C)C)c1Nc1cn[nH]c1,8.06%
17,COC(C[C@H](O)CC(=O)COCc1ccccc1)OC,0.157%
18,O=C(c1ccco1)N1CCN(Cc2cccc(C(F)(F)F)c2)CC1,41.8% (active)
19,COc1ccc(C2=Nc3ccccc3NC(=O)C2N(C(=O)c2cc3ccccc3[nH]2)c2ccccc2)cc1 (stereo not drawn),2.65%
20,OCCN1CCN(CCO)C1=S,-3.52%
21,COc1cccc(OC)c1OCCN1CCN(C(=O)c2ccco2)CC1,44.2% (active)
22,COc1cccc(C(NC(C)=O)c2nc(-c3ccccc3OC)cs2)c1 (stereo not drawn),-6.01%
